Calls of active or inactive are those of the source. Rule for the calls: active = hit-call score of the fitted dose curve at least 0.9, where 1 is the maximum; inactive = score below 0.9.
Columns and labels:
[1] = ATG_GLI_CIS: Attagene CIS-FACTORIAL HepG2 Assay for human Zinc Finger Protein GLI1 (AID 2282945); details: HepG2, Attagene cis-factorial reporter mRNA, GLI element; actives raise or lower the signal
Method in brief: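 Bidirectional curve fits relative to DMSO, using reporter mRNA levels from RT-PCR plus capillary electrophoresis. Cells were HepG2 transiently carrying cis-regulated reporter constructs, harvested 24 h after dosing.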

[2] = ATG_GRE_CIS: Attagene CIS-FACTORIAL HepG2 Assay for human Glucocorticoid Response Elements (GRE) (AID 2282947); details: HepG2 GRE cis-reporter, Attagene multiplex mRNA; actives raise or lower the signal
Method in brief: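 Reporter transcripts read by RT-PCR with capillary electrophoresis fluorescence after a 24 h chemical exposure of HepG2 cells transiently transfected with multiple cis-element reporter units. Gain or loss fitted against DMSO.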

[3] = ATG_ISRE_CIS: Attagene CIS-FACTORIAL HepG2 Assay for human Interferon Regulatory Factor 1 (IRF1) binding to an Interferon-Stimulated Response Element (ISRE) (AID 2282948); details: HepG2 ISRE cis-reporter (Attagene), mRNA transcription readout; actives raise or lower the signal
Method in brief: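 Signal reflects induction or loss of ISRE-linked reporter mRNA in transiently transfected HepG2 cells after a 24 h treatment, detected by fluorescent RT-PCR fragments on capillary electrophoresis and normalised to DMSO.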

[4] = ATG_M_32_CIS: Attagene CIS-FACTORIAL HepG2 Assay for M32 Transcription Factor (Internal Marker) (AID 2282949); details: HepG2 Attagene cis-factorial M32 reporter, mRNA; actives raise or lower the signal;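 note: background control marker of the multiplexed CIS panel rather than a real target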
Method in brief: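 HepG2 human liver cells transiently transfected with cis-promoter-driven multiple reporter transcription units, dosed 24 h. Reporter mRNA quantified by RT-PCR, FAM-labelled primer extension, HpaI digest and capillary electrophoresis; bidirectional fit versus DMSO baseline.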

[5] = ATG_M_06_CIS: Attagene CIS-FACTORIAL HepG2 Assay for M06 Transcription Factor (Internal Marker) (AID 2282950); details: HepG2 Attagene CIS-FACTORIAL M06 internal marker reporter; actives raise or lower the signal
Method in brief: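 Internal background marker within multiplexed cis-reporter HepG2 system. Cells transiently transfected, dosed 24 h; reporter mRNA measured by RT-PCR, HpaI digestion and capillary electrophoresis. Bidirectional fit relative to DMSO.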

[6] = biological target: Hypoxia-inducible factor 1-alpha (Homo sapiens) (UniProt Q16665); assay: ATG_HIF1a_CIS: Attagene CIS-FACTORIAL HepG2 Assay for human Hypoxia Inducible Factor 1 (HIF1A) (AID 2282951); details: HepG2 Attagene cis-factorial HIF1a reporter transcription; actives raise or lower the signal
Sequence of Hypoxia-inducible factor 1-alpha (Homo sapiens) (Q16665 whole entry, looked up): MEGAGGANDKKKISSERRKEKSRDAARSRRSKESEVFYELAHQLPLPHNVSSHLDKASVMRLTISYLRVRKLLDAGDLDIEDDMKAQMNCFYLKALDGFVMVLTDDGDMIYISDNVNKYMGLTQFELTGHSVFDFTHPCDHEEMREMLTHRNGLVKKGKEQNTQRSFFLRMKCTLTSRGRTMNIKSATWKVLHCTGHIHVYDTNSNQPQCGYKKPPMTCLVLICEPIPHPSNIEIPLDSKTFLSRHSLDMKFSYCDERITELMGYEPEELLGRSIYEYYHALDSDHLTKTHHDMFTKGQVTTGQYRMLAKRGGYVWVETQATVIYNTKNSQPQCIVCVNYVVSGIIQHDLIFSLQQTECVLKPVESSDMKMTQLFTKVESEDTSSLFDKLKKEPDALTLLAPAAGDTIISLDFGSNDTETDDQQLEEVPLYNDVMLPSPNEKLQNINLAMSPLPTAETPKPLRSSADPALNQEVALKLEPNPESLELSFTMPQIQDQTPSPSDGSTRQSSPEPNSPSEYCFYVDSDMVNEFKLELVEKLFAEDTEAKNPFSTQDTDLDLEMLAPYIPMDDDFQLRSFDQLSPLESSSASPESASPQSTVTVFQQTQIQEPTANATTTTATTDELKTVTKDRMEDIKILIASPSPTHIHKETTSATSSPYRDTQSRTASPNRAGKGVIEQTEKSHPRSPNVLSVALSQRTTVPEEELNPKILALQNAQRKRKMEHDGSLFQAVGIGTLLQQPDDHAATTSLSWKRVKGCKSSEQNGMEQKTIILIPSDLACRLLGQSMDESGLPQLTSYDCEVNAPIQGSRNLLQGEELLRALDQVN
Method in brief: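 After 24 h chemical exposure of reporter-transfected HepG2 cells, reporter cDNA was PCR-amplified, labelled by 6-FAM primer extension (2 min 95 C, 20 s 68 C, 10 min 72 C), HpaI-cut (2 h, 37 C) and analysed by CE.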

[7] = biological target: Hepatocyte nuclear factor 6 (Homo sapiens) (UniProt Q9UBC0); assay: ATG_HNF6_CIS: Attagene CIS-FACTORIAL HepG2 Assay for human Hepatocyte Nuclear Factor 6 (HNF6) (AID 2282952); details: HepG2 Attagene cis-factorial HNF6 reporter transcription; actives raise or lower the signal
Sequence of Hepatocyte nuclear factor 6 (Homo sapiens) (Q9UBC0 whole entry, looked up): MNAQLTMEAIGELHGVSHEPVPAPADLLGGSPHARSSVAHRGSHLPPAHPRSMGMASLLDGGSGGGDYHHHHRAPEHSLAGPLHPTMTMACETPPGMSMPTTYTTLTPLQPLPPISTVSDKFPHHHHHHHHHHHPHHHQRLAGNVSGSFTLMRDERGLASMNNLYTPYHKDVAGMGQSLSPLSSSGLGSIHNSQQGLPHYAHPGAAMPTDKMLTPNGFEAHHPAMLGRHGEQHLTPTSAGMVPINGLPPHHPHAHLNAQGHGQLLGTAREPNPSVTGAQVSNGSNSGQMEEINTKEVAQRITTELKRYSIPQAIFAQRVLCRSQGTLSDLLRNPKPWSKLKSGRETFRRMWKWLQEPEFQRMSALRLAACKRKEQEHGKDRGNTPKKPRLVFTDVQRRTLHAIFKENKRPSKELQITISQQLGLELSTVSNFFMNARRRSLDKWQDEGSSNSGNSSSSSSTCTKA
Method in brief: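 Activity values derive from bidirectional fitting against DMSO of reporter mRNA levels, measured by capillary electrophoresis of labelled RT-PCR products from HepG2 cells exposed 24 h.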

[8] = biological target: Heat shock factor protein 1 (Homo sapiens) (UniProt Q00613); assay: ATG_HSE_CIS: Attagene CIS-FACTORIAL HepG2 Assay for human Heat Shock Transcription Factor 1 (HSE) (AID 2282953); details: HepG2 HSE cis-reporter, Attagene RNA transcription; actives raise or lower the signal
Sequence of Heat shock factor protein 1 (Homo sapiens) (Q00613 whole entry, looked up): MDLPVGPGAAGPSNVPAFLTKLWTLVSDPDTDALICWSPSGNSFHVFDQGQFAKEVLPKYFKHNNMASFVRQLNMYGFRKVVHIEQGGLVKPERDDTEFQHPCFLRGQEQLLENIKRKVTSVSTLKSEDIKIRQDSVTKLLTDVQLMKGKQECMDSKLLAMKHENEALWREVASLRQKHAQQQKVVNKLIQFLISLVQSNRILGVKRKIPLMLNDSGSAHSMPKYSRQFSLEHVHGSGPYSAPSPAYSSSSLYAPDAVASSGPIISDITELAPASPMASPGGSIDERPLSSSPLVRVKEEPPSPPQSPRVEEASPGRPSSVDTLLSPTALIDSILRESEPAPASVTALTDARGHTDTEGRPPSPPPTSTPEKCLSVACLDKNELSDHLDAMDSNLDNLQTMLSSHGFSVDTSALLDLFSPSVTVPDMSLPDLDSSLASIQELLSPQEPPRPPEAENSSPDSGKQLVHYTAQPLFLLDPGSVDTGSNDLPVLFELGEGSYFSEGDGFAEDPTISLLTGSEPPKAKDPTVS
Method in brief: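 HepG2 cells transfected with cis-promoter reporter units sensing endogenous transcription factor activity; reporter mRNA quantified 24 h post-dose by RT-PCR and capillary electrophoresis of 6-FAM-labelled products. Bidirectional fitting against DMSO.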

[9] = ATG_MRE_CIS: Attagene CIS-FACTORIAL HepG2 Assay for human Metal Responsive Element (MRE) (AID 2282954); details: HepG2 MRE cis-reporter transcription, Attagene multiplex; actives raise or lower the signal
Method in brief: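 Endogenous MRE-dependent transcription read as reporter mRNA in transiently transfected human HepG2 cells at 24 h. RNA reverse-transcribed, PCR-amplified, labelled and resolved by capillary electrophoresis; gain or loss relative to DMSO.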

[10] = ATG_PBREM_CIS: Attagene CIS-FACTORIAL HepG2 Assay for human Phenobarbital-responsive Enhancer Module (PBREM) (AID 2282955); details: HepG2 PBREM cis-reporter, Attagene multiplexed transcription; actives raise or lower the signal
Method in brief: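 Measures endogenous factor action on a phenobarbital-responsive enhancer module. HepG2 transiently carrying cis reporters, 24 h treatment, mRNA read-out by RT-PCR plus capillary electrophoresis.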

[11] = biological target: Paired box protein Pax-6 (Homo sapiens) (UniProt P26367); assay: ATG_Pax6_CIS: Attagene CIS-FACTORIAL HepG2 Assay for human Paired Box 6 (PAX6) (AID 2282956); details: HepG2 CIS-FACTORIAL PAX6 reporter transcription, RNA readout; actives raise or lower the signal
Sequence of Paired box protein Pax-6 (Homo sapiens) (P26367 whole entry, looked up): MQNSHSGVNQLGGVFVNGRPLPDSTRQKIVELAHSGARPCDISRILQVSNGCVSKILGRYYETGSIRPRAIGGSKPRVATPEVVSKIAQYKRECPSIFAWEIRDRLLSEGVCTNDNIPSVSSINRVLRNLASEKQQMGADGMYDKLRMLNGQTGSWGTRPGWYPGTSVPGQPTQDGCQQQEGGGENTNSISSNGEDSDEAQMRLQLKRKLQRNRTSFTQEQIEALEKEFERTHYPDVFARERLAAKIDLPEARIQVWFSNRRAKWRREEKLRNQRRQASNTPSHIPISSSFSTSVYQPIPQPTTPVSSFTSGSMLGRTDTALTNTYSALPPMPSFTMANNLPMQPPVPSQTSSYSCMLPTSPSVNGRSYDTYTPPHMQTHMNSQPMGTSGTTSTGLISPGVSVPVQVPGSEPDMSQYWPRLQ
Method in brief: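 Values derive from bidirectional curve fitting of reporter mRNA signal relative to DMSO. HepG2 cells bearing transfected cis-regulated MRTUs were exposed for 24 h; transcripts were read by RT-PCR and capillary electrophoresis.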

[12] = ATG_PXRE_CIS: Attagene CIS-FACTORIAL HepG2 Assay for human Pregnane X Receptor Element (PXRE) (AID 2282957); details: HepG2 Attagene CIS-FACTORIAL PXRE reporter, mRNA; actives raise or lower the signal
Method in brief: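 Fluorescent capillary electrophoresis of amplified reporter cDNA gave the signal, collected 24 h after dosing HepG2 cells that held transfected cis-element reporter constructs.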

[13] = ATG_PPRE_CIS: Attagene CIS-FACTORIAL HepG2 Assay for human Peroxisome Proliferator-activated Response Element (PPRE) (AID 2282958); details: HepG2 PPRE cis-element reporter, Attagene transcription factor profiling; actives raise or lower the signal
Method in brief: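 PPRE activity in HepG2: transient cis-reporter transfection, 24 h compound incubation, reporter mRNA by RT-PCR and CE fluorescence; gain/loss fitted against DMSO.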

[14] = ATG_RORE_CIS: Attagene CIS-FACTORIAL HepG2 Assay for human RAR-related Orphan Receptor Element (RORE) (AID 2282959); details: HepG2 Attagene cis-factorial RORE reporter, mRNA; actives raise or lower the signal
Method in brief: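 A 24-hour exposure of transfected HepG2 hepatoma cells precedes RNA isolation and reporter RT-PCR. Labeled products are digested with HpaI and resolved by capillary electrophoresis, with gain or loss of signal scored relative to DMSO.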

[15] = ATG_Sox_CIS: Attagene CIS-FACTORIAL HepG2 Assay for human SRY-box transcription factor (SOX) (AID 2282960); details: HepG2 Attagene cis-factorial SOX reporter, mRNA; actives raise or lower the signal
Method in brief: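 HepG2, cis reporter units, 24 h exposure. Reporter mRNA: RT-PCR → FAM labelling → HpaI → CE fluorescence. Bidirectional fit vs DMSO.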

[16] = biological target: Transcription factor Sp1 (Homo sapiens) (UniProt P08047); assay: ATG_Sp1_CIS: Attagene CIS-FACTORIAL HepG2 Assay for human Specificity Protein 1 (Sp1) (AID 2282961); details: HepG2 Sp1 cis-reporter transcription, actives raise or lower the signal
Sequence of Transcription factor Sp1 (Homo sapiens) (P08047 whole entry, looked up, the tested form may be a part): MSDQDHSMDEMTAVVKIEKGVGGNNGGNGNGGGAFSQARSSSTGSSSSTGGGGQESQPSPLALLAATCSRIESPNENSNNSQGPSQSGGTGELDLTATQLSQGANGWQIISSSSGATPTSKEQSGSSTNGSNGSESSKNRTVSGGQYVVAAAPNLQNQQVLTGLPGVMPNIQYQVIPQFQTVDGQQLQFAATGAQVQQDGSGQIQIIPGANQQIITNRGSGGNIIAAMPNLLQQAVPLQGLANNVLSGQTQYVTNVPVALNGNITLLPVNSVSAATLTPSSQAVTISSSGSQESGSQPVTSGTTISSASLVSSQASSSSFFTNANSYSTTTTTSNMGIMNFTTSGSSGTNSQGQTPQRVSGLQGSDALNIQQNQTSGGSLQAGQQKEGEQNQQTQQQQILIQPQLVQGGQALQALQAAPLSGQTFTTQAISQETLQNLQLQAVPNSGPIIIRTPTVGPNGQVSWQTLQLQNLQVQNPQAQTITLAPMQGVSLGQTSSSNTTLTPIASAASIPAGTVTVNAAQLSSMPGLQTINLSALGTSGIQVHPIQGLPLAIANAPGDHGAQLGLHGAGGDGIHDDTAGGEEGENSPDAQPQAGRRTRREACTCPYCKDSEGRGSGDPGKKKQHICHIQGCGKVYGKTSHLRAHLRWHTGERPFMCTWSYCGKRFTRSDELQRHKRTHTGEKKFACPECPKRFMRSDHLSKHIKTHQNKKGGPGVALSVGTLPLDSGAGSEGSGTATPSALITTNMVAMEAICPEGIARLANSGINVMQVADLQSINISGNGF
Method in brief: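 Liver-derived HepG2 cells, cis-element reporter library, 24 h treatment; RNA isolated, cDNA amplified with reporter-specific primers, FAM-labeled fragments sized on capillary analyzer. DMSO baseline, bidirectional curve fit.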

[17] = ATG_SREBP_CIS: Attagene CIS-FACTORIAL HepG2 Assay for human Sterol Regulatory Element Binding (SREBP) (AID 2282962); details: HepG2 Attagene cis-factorial SREBP reporter, mRNA; actives raise or lower the signal
Method in brief: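 Values derive from bidirectional curve fitting with DMSO as baseline. The underlying measurement is reporter mRNA from cis-element-regulated units in transiently transfected HepG2, quantified by RT-PCR and capillary electrophoresis after 24 h exposure.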

[18] = biological target: Signal transducer and activator of transcription 3 (Homo sapiens) (UniProt P40763); assay: ATG_STAT3_CIS: Attagene CIS-FACTORIAL HepG2 Assay for human Signal Transducer and Activator of Transcription 3 (STAT3) (AID 2282963); details: HepG2, Attagene cis-factorial STAT3 reporter transcription; actives raise or lower the signal
Sequence of Signal transducer and activator of transcription 3 (Homo sapiens) (P40763 whole entry, looked up): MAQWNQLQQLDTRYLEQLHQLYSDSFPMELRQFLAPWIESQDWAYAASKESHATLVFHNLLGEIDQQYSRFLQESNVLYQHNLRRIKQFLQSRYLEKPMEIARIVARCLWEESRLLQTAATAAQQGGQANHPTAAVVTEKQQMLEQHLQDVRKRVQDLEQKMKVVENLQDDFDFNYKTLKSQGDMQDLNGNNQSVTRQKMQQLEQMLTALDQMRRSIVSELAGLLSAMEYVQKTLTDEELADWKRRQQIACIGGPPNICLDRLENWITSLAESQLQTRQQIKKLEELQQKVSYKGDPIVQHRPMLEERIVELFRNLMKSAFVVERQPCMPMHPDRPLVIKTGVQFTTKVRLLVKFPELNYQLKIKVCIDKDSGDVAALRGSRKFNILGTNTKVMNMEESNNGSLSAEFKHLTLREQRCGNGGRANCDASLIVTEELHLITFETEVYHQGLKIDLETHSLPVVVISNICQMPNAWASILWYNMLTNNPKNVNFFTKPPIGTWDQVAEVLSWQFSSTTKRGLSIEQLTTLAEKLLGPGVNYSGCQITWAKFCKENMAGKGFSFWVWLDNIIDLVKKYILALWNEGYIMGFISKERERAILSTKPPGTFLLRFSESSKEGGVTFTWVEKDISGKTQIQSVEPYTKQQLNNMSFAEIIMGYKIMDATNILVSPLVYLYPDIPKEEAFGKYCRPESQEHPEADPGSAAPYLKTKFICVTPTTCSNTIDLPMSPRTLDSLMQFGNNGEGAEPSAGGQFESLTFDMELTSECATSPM
Method in brief: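 Readout is reporter transcript quantified by RT-PCR and capillary electrophoresis, with 6-FAM primer extension and HpaI digestion. Total RNA is taken 24 h after dosing transiently transfected HepG2 carrying cis-regulated reporter units. Bidirectional fit against DMSO.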

[19] = ATG_TA_CIS: Attagene CIS-FACTORIAL HepG2 Assay for human TA Basal Promoter (AID 2282964); details: HepG2 Attagene CIS-factorial TA basal promoter reporter; actives raise or lower the signal
Method in brief: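 HepG2 cells transiently transfected with multiple reporter units under cis promoter elements, reporting endogenous transcription factor activity; this endpoint tracks the TA basal promoter as background control. Reporter mRNA after 24 h dosing measured by RT-PCR/capillary electrophoresis; bidirectional fits versus DMSO.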

[20] = biological target: Bile acid receptor (Homo sapiens) (UniProt Q96RI1); assay: ATG_IR1_CIS: Attagene CIS-FACTORIAL HepG2 Assay for human Nuclear Receptor Subfamily 1 Group H Member 4 (NR1H4), IR1 submotif (AID 2282946); details: IR1 reporter transcription, actives raise or lower the signal
Sequence of Bile acid receptor (Homo sapiens) (Q96RI1 whole entry, looked up): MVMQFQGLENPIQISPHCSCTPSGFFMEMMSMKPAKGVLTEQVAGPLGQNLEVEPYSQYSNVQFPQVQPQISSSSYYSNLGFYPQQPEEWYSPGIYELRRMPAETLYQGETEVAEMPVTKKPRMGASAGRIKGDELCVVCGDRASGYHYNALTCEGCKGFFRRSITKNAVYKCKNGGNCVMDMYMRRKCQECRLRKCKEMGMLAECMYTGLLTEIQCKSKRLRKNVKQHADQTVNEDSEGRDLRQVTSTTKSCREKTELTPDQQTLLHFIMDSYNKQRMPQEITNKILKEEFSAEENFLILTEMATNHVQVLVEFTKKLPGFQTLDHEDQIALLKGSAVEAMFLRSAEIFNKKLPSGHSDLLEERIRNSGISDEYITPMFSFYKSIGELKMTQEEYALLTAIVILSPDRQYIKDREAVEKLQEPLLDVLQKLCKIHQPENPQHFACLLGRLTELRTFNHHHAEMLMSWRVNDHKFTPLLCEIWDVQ
Method in brief: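 HepG2 cells transiently transfected with multiplexed cis-element reporter units read endogenous transcription factor activity. After 24 h compound exposure, reporter mRNA was quantified by RT-PCR, fluorescent labelling, HpaI digestion and capillary electrophoresis; bidirectional fitting versus DMSO baseline.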

Measured: AC50

CCOC(=O)CCC(=O)OCC
active: [12] 47.8 µM
not listed: [20]
inactive: all other assays above

CC1(C)NC(=O)NC1=O
active: [6] 12 µM | [12] 25.7 µM
not listed: [15] | [20]
inactive: all other assays above

Cc1oc(-c2ccccc2)nc1CCOc1cccc2c1ccn2CCC(=O)O
active: [13] 0.0633 µM | [14] 23.8 µM | [17] 26.8 µM
not listed: [15] | [20]
inactive: all other assays above

COc1ccc(C)cc1N
not listed: [20]
inactive: all other assays above

CC1(C)CC(N=C=O)CC(C)(CN=C=O)C1 (configuration not stated)
active: [12] 55.6 µM
not listed: [2] | [13] | [15]
inactive: all other assays above

O=C(OCCCCCOC(=O)c1ccccc1)c1ccccc1
active: [6] 26.3 µM
not listed: [15] | [20]
inactive: all other assays above

COc1ccc2c(c1)c(CC(=O)O)c(C)n2C(=O)c1ccc(Cl)cc1
active: [13] 12.5 µM
not listed: [15] | [20]
inactive: all other assays above

— PubChem BioAssay (EPA / NIEHS)
